Assay results as given in the supplement of paper PMC9694430.

Experiments:
Assay in all cases: thermal shift delta Tm vs DMSO control; higher = stronger stabilization (binding)
Settings in all cases: 12.5 µM; protein concentration 2 µM
LOC_OS04G57630-cb004 = test system: LOC_OS04G57630-cb004
Procedure, shortened: (§1)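 Rice kinase domain constructs, made in E. coli and purified, were placed in 96-well plates at 2 μM in 19.5 μl of 100 mM potassium phosphate pH 7.5, 150 mM NaCl, 10% glycerol and 5 × SYPRO Orange, with compound in DMSO. A temperature ramp from 25°C to 95°C at 0.05°C/s was used for differential scanning fluorimetry. The melting temperature shift is a triplicate mean compared with DMSO-only protein, derived from Boltzmann fits.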

LOC_OS05G07850-cb002 = test system: LOC_OS05G07850-cb002
Procedure, shortened: as §1

LOC_OS05G16824-cb004 = test system: LOC_OS05G16824-cb004
Procedure, shortened: as §1

LOC_OS05G28520-cb001 = test system: LOC_OS05G28520-cb001
Procedure, shortened: as §1

LOC_OS05G30820-cb001 = test system: LOC_OS05G30820-cb001
Procedure, shortened: as §1

LOC_OS05G43570-cb004 = test system: LOC_OS05G43570-cb004
Procedure, shortened: as §1

LOC_OS06G16330-cb003 = test system: LOC_OS06G16330-cb003
LOC_OS06G16330-cb003, sequence (as listed by the source): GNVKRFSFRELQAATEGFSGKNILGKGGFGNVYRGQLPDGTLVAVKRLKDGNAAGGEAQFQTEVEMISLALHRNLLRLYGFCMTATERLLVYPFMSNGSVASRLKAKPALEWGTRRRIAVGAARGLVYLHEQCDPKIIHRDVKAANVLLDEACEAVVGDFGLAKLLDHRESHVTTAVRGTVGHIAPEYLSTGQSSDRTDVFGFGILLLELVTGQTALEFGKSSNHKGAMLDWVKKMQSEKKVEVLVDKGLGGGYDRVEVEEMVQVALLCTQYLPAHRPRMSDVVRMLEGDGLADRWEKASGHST
Procedure, shortened: as §1

LOC_OS06G22820-cb001 = test system: T1, LOC_OS06G22820-cb001
T1 sequence (whole entry): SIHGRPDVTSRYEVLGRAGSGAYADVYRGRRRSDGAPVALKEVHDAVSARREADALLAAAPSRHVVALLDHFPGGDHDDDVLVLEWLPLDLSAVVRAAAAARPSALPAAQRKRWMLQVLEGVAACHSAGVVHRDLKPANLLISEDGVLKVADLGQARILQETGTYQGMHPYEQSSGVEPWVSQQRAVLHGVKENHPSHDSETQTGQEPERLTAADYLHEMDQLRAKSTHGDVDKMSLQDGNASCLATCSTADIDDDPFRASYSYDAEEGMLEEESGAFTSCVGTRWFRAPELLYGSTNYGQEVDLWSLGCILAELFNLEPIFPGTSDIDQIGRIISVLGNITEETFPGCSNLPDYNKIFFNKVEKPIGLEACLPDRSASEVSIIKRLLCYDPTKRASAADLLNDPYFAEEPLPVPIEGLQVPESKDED
Procedure, shortened: as §1

LOC_OS07G06570-cb004 = test system: LOC_OS07G06570-cb004
Procedure, shortened: as §1

LOC_OS07G07230-cb001 = test system: LOC_OS07G07230-cb001
Procedure, shortened: as §1
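Further: purified Escherichia coli-expressed rice kinase domain construct.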

Row | Compound | thermal shift delta Tm (LOC_OS04G57630-cb004) | thermal shift delta Tm (LOC_OS05G07850-cb002) | thermal shift delta Tm (LOC_OS05G16824-cb004) | thermal shift delta Tm (LOC_OS05G28520-cb001) | thermal shift delta Tm (LOC_OS05G30820-cb001) | thermal shift delta Tm (LOC_OS05G43570-cb004) | thermal shift delta Tm (LOC_OS06G16330-cb003) | thermal shift delta Tm (LOC_OS06G22820-cb001) | thermal shift delta Tm (LOC_OS07G06570-cb004) | thermal shift delta Tm (LOC_OS07G07230-cb001)
1 | CN(C)CCCn1cc(C2=C(c3c[nH]c4ccccc34)C(=O)NC2=O)c2ccccc21 | 0.12 °C | 3.88 °C | 1.25 °C | 0.24 °C | 0.37 °C | 0.07 °C | 0.14 °C | 0.44 °C | 0.94 °C | 0.81 °C
2 | Cc1nc(N)sc1-c1ccnc(Nc2ccc(N3CCOCC3)cc2)n1 | 2.53 °C | 13.4 °C | 8.12 °C | 0.36 °C | 0.56 °C | 0.98 °C | 6.87 °C | 0.66 °C | 0.8 °C | 0.42 °C
3 | c1cc(-c2cnn3cc(-c4ccc(OCCN5CCCCC5)cc4)cnc23)ccn1 [Dorsomorphin 2HCl] | 6.96 °C | 9.81 °C | 12.6 °C | 3.18 °C | 1.22 °C | 0.81 °C | 8.76 °C | 0.18 °C | 1.04 °C | 1.17 °C
4 | CCN1C(=O)CNc2ncc(-c3ccc(-c4nc[nH]n4)nc3C)nc21 | -0.18 °C | 0.15 °C | -3.58 °C | 0.29 °C | 0.42 °C | -0.33 °C | -0.44 °C | 0.23 °C | 0.95 °C | 0.66 °C
5 | Cc1ccc(-n2nc(C(C)(C)C)cc2NC(=O)Nc2ccc(OCCN3CCOCC3)c3ccccc23)cc1 [Doramapimod (BIRB 796)] | 1.36 °C | 1.84 °C | -1.73 °C | 0.26 °C | 0.82 °C | 0.41 °C | 0.15 °C | 0.9 °C | 0.71 °C | 0.5 °C
6 | N#C/C(=C\c1ccc(O)c(O)c1)C(=O)NCc1ccccc1 [AG-490 (Tyrphostin B42)] | -1.22 °C | -1.56 °C | -18.1 °C | 1.95 °C | 0.64 °C | 0.9 °C | -0.03 °C | 1 °C | 2.29 °C | 0.61 °C
7 | Clc1ccc(Nc2nnc(Cc3ccncc3)c3ccccc23)cc1 [Vatalanib (PTK787) 2HCl] | -0.2 °C | -0.28 °C | -1.81 °C | -0.19 °C | 0.45 °C | 0.05 °C | 0.09 °C | 0.55 °C | 0.43 °C | 0.41 °C
8 | COc1ccc(-c2ccc3c(N4CCOC[C@@H]4C)nc(N4CCOC[C@@H]4C)nc3n2)cc1CO | -0.09 °C | 0.42 °C | -7.62 °C | 0.13 °C | 0.67 °C | 0.21 °C | 0.03 °C | 0.43 °C | 0.38 °C | 0.11 °C
9 | COc1cc2ncnc(Nc3ccc(O)c(Br)c3)c2cc1OC | 0.28 °C | 12 °C | -0.59 °C | 0.86 °C | 0.54 °C | 0.23 °C | 5.86 °C | 0.8 °C | 1.76 °C | 0.01 °C
10 | CC(C)NC(=O)COc1cccc(-c2nc(Nc3ccc4[nH]ncc4c3)c3ccccc3n2)c1 | 0.57 °C | 1.61 °C | -3.52 °C | 0.71 °C | 0.73 °C | 0.42 °C | 0.58 °C | 0.84 °C | 0.26 °C | -0.31 °C
11 | N#CCNC(=O)c1ccc(-c2ccnc(Nc3ccc(N4CCOCC4)cc3)n2)cc1 [Momelotinib (CYT387)] | 3.11 °C | 11.6 °C | 3.39 °C | 0.59 °C | 0.75 °C | 0.76 °C | 7.69 °C | 0.49 °C | 0.77 °C | 0.53 °C
12 | CC(C)Nc1cc(-c2c[nH]c(C(=O)N[C@H](CO)c3cccc(Cl)c3)c2)c(Cl)cn1 | -0.02 °C | 2.27 °C | -2.75 °C | 0.6 °C | 0.63 °C | 0.49 °C | 0.62 °C | 0.65 °C | 1.26 °C | -0.16 °C
13 | Cn1cc(-c2ccc3c(c2)CCN3C(=O)Cc2cccc(C(F)(F)F)c2)c2c(N)ncnc21 | 1.69 °C | 6.67 °C | 1.91 °C | 0.55 °C | 0.78 °C | 0.46 °C | 2.76 °C | 0.97 °C | 0.97 °C | 4.19 °C
14 | COc1cc2c(c(OC)c1OC)-c1c(cc3c(c1OC)OCO3)CC(C)C(C)C2 (stereo not given) [Schisandrin B (Sch B)] | 0.17 °C | 1.23 °C | -1 °C | 0.63 °C | 0.52 °C | 0.14 °C | -0.39 °C | 0.43 °C | 1.21 °C | -0.17 °C
15 | COCC(=O)NC/C=C/c1ccc2ncnc(Nc3ccc(Oc4ccc(C)nc4)c(C)c3)c2c1 | 0.08 °C | 3.11 °C | -4.84 °C | -0.02 °C | 0.4 °C | 0.04 °C | 0.23 °C | 0.59 °C | 0.41 °C | 0.08 °C
16 | COc1ccc(CCNCc2ccc(OCc3ccc(Cl)nc3)c(OC)c2)cc1OC | 0.32 °C | -0.86 °C | -5.08 °C | 0.09 °C | 0.33 °C | -0.15 °C | -0.05 °C | 0.26 °C | 0.85 °C | 0.59 °C
17 | Cc1nc(Nc2ncc(C(=O)Nc3c(C)cccc3Cl)s2)cc(N2CCN(CCO)CC2)n1 [Dasatinib] | 2.57 °C | 4.35 °C | 5.06 °C | 1.02 °C | 0.42 °C | 0.75 °C | 1.61 °C | 0.79 °C | 1.03 °C | 1.1 °C
18 | Cc1ccc([N+](=O)[O-])cc1S(=O)(=O)N(C)/N=C/c1cnc2ccc(Br)cn12 | 1.58 °C | 1.88 °C | 3.43 °C | 1.13 °C | 0.85 °C | 1.49 °C | 7.74 °C | 0.41 °C | 1.41 °C | 0.94 °C
19 | COc1ccc(-c2ccc3c(N4CCOCC4)nc(N4C[C@@H](C)O[C@@H](C)C4)nc3n2)cc1CO | -0.55 °C | -0.78 °C | -3.16 °C | 0 °C | 0.48 °C | 0.2 °C | -0.25 °C | 0.14 °C | 0.51 °C | 0.35 °C
20 | CC(C)(C)c1cc(/C=C(\C#N)C(N)=S)cc(C(C)(C)C)c1O [Tyrphostin AG 879] | -0.19 °C | 12.1 °C | -5.25 °C | 1.25 °C | 1.1 °C | 1.09 °C | 1.66 °C | 1.38 °C | 2.77 °C | 0.65 °C
